Sampled rows, rich in hits. Any-hit rate of the full collection: about 19%.
TDP1 block = inhibitors of human tyrosyl-DNA phosphodiesterase TDP1; Potency, µM (series often up to 130 µM), for inactives: at the top dose activity change, negative = inhibition, hits mostly inhibitors; 350,000 compounds, 0.28% hits; recombinant TDP1, AlphaScreen DNA substrate cleavage; note: potency is the fitted concentration of half-maximal effect; % is set by controls: 0 for no effect and ±100 for the full control effect; nearly all actives have a fitted effect of over 40% in size
Target sequence (Q9NUW8 whole entry, looked up): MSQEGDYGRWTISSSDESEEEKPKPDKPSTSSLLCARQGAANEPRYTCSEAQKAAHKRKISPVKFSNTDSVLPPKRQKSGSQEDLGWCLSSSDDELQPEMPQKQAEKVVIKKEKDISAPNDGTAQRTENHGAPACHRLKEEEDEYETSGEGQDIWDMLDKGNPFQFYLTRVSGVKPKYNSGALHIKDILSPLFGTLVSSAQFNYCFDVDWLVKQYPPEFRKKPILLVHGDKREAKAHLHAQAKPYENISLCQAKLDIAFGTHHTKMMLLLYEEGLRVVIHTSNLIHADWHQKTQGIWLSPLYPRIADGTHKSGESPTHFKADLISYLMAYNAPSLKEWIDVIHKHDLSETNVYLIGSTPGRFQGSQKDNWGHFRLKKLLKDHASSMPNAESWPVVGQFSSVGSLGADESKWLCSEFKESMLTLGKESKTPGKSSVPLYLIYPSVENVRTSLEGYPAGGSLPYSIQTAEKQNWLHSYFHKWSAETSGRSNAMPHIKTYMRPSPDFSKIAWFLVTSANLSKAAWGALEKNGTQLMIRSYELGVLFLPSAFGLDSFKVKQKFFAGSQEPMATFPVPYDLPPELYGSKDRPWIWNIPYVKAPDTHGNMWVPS
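E. coli-derived human Tdp1, 1 nM final. Cpd preinc 15 min RT; substrate 15 nM final, 5 min RT; AS bead mix 10 ug/ml final, 10 min RT. Signal loss = tyrosine-FITC cleavage. No-enzyme wells = max signal.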
DT40 TDP1 no CPT = qHTS for Inhibitors of human tyrosyl-DNA phosphodiesterase 1 (TDP1): qHTS in cells in absence of CPT | DT40 Tdp1-/- hTDP1 cells, no CPT, ATP luminescence, 48 h | Potency, µM (highest dose often 46.2 µM), without a hit: at the highest dose activity change, negative = growth inhibition, actives largely listed as inhibitors | 420,000 compounds, 15% hits | AID 686978, 2013; note: potency is the fitted concentration of half-maximal effect; % is set by controls: 0 for no effect and ±100 for the full control effect; nearly all actives have a fitted effect of over 55% in size
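DT40 Tdp1-/-;hTDP1 cells, no CPT (DMSO vehicle only), 400 cells/well; compounds pin-transferred; ≥48 hr, 37 °C; CellTiter-Glo 30 min RT dark, luminescence read.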
IL-1B inflam inh = inhibitors of inflammasome signaling (IL-1 beta secretion); THP-1 LPS/ATP IL-1B secretion, AlphaLISA, 16 h; hits give low values; 360,000 compounds, 4.7% hits; activity change, % at 57.5 µM; in the data active = activity change below about -50%; inconclusive = mostly about -30% to -49%; note: % is set by controls: 0 for no effect and ±100 for the full control effect
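Secreted IL-1B measured by AlphaLISA bead assay after 16 h compound exposure of THP-1 cells; compounds (final up to 57.5 uM) added 1 h before LPS (250 ng/mL) and ATP (1.25 mM) stimulation; lower signal means less secretion.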
TDP1 cell CPT = growth inhibition of DT40 Tdp1-/-;hTDP1 cells with camptothecin (screen for TDP1 inhibitors). chicken DT40 Tdp1-/-;hTDP1 cells + 20 nM CPT, ATP luminescence, 48 h. Potency, µM (highest dose often 46.2 µM), for inactives: at the highest dose activity change, negative = growth inhibition, most hits filed as inhibitors. 420,000 compounds, 12% hits; note: potency is the fitted concentration of half-maximal effect; % is set by controls: 0 for no effect and ±100 for the full control effect; nearly all actives have a fitted effect of over 55% in size
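Chicken DT40 Tdp1-/- cells stably complemented with human TDP1 were seeded at 400 cells/well in medium containing 20 nM camptothecin, exposed to pin-transferred compounds, and grown at 37 °C for at least 48 hr. Viability was read as ATP luminescence.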
TGFb SMAD3 inh = inhibitors of TGF-b signaling. HepG2 CAGA-GFP TGF-b/SMAD3 reporter, GFP fluorescence, 18 h; TGF-beta stimulated, 500 pg/mL final. 410,000 compounds, 1.2% hits. Potency, µM (top dose mostly 46.1 µM), without a hit: at the top dose activity, negative = inhibition, actives largely listed as inhibitors; note: potency is the fitted concentration of half-maximal effect; % is set by controls: 0 for no effect and ±100 for the full control effect; nearly all actives have a fitted effect of over 65% in size
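Inhibition was scored as loss of TGF-beta-induced (500 pg/mL final, 18 hours, 37 degrees C) GFP in HEPG2 cells carrying a CAGA-GFP reporter, in DMEM with 1% FBS. Well GFP was summed per cell; Activity was normalised to unstimulated and stimulated DMSO wells, then concentration-response fitting.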
HepG2 viability = kills HepG2 cells in TGF-b inhibitor counter-screen. Potency, µM (highest dose often 46.1 µM), without a hit: at the top dose activity change, negative = cytotoxicity, hits mostly cytotoxic. AID 588856. HepG2 CAGA-GFP viability, ATP luminescence, 18 h. 410,000 compounds, 0.76% hits; note: potency is the fitted concentration of half-maximal effect
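CellTiter-Glo luminescence gave cytotoxicity after 18 hours at 37 degrees C. The cells were HepG2 CAGA-GFP in 1% FBS DMEM, stimulated with 500 pg/mL TGF-beta after compound addition. %Activity was normalised to no-cell wells (complete cell-killing) and DMSO (no toxicity), and curves were fitted and classified.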
* hit, by the source's call; ? = inconclusive; . = no result given; [ ] = another dose, or the depositor's remark. Unless noted, calls come from the whole dose curve; as a rule, active = well fitted curve in the direction sought with a large enough effect; inconclusive = small, poorly fitted or top-dose-only effect, or another doubt; inactive = no such curve, though single readings can be large; an effect the other way counts as inactive or inconclusive.

SMILES | TDP1 block | DT40 TDP1 no CPT | IL-1B inflam inh | TDP1 cell CPT | TGFb SMAD3 inh | HepG2 viability
COc1ccc(CCNC(=O)c2c(C)oc3ncnc(N4CCOCC4)c23)c(OC)c1 | 5% | -11% | . | 3% | 2% | 6%
COc1ccc(N2CCN(S(=O)(=O)c3ccc(F)c(C(=O)Nc4ccccc4Cl)c3)CC2)cc1 | 8% | 8.2µM* | . | 7.3µM* | -6% | -3%
CCOc1cc(/C=N/NC(=O)Cc2ccc(C(F)(F)F)cc2[N+](=O)[O-])c(Br)cc1OC | 0% | ? | 5 | ? | -9% | -10%
O=C(OCc1cc(=O)oc2cc(O)ccc12)c1cc(S(=O)(=O)N2CCOCC2)ccc1F | -5%[0.505 µM] | -23% | -103* | -14% | -1% | 16%
COC(=O)C#CC(=O)OC | 9% | . | . | . | . | .
N#Cc1ccsc1NC(=O)c1ccc(Cl)c([N+](=O)[O-])c1 | -8% | 2.3µM* | ? | 2.9µM* | 7.1µM* | -34%
COc1ccc(S(=O)(=O)NCCS(=O)(=O)N2CCN(c3ccccc3F)CC2)cc1 | 1% | ? | . | ? | ? | -23%
O=[N+]([O-])c1cccc(S(=O)(=O)NCc2ccncc2)c1 | 0% | 2.3µM* | 57 | 2.3µM* | 0% | -7%
CCOC(=O)c1c(C)[nH]c(C(=O)OCC(=O)c2ccccc2)c1C | . | ? | -13 | ? | -19% | 2%
Cc1cc(NC(=O)CSc2nccn2-c2cccc(C)c2C)no1 | 4% | 21µM* | 19 | ? | -8% | -9%
COc1ccc(NCC(=O)Nc2ccc(Br)cc2F)c(OC)c1 | 6% | 13µM* | ? | ? | 0% | -25%
COc1ccccc1NC(=O)c1cc2cc3ccc(OC)c(Cl)c3nc2s1 | ? | ? | . | ? | -5% | -4%
COc1cc(NC(=O)CN(c2ccc(C)cc2)S(=O)(=O)c2cccc3nonc23)cc(OC)c1 | 2% | 18µM* | . | ? | ? | -17%
Cc1nnc(NC(=O)c2cc(-c3ccncc3)nc3c(C)cccc23)s1 | 3% | 17% | 39 | -7% | 3% | -3%
Cc1ccc(C)c(CN2CCC(CNC(=O)Nc3cccc(Cl)c3C)CC2)c1 | . | ? | -65* | ? | -1% | -200%
CC(=O)c1cccc(NS(=O)(=O)c2ccc(-c3cnc(C4CC4)o3)cc2)c1 | 3% | 2.6µM* | -4 | 4.1µM* | -30% | -14%
COc1ccc(/C=C2/CCc3ccccc3C2=O)cc1OC | 3% | ? | -99* | ? | -29% | -30%
CN(Cc1ccccc1)C(=O)c1nc2ccccn2c1CN1CCc2sccc2C1 | . | ? | -94* | -22% | 0% | -50%
CCCCN(C)CCNC(=O)c1cc(-c2cccnc2)nc2ccc(S(=O)(=O)N3CCC(C)CC3)cc12 | 7% | 15µM* | -14 | ? | 1% | -22%
CN(C)S(=O)(=O)N1CCN(c2ccnc3cc(Cl)ccc23)CC1 | . | 13µM* | ? | 23µM* | 19% | -21%
O=C(O)c1ccccc1C(=O)Nc1cc(-c2ccccc2)[nH]n1 | . | -13% | 0 | 12% | 17% | -10%
COc1cc2cnc(-c3ccsc3)c(-c3ccc(F)cc3)c2cc1OC | 2% | ? | -14 | ? | -48% | -1%
O=C(Cc1c(O)c2ccccc2[nH]c1=O)N(Cc1ccccc1)Cc1ccccc1 | 2% | 0% | 65 | -15% | 8% | -1%
Cc1ccc2c(=O)cc(C(=O)Nc3ccc(S(=O)(=O)N4CCCCC4)cc3)oc2c1 | -2% | -19% | . | -23% | -5% | -48%
CCN(CC)S(=O)(=O)c1ccc(Cl)c(NC(=S)NC(=O)C2CCCC2)c1 | 1% | 18µM* | ? | 23µM* | ? | -35%
SMILES | TDP1 block | DT40 TDP1 no CPT | IL-1B inflam inh | TDP1 cell CPT | TGFb SMAD3 inh | HepG2 viability
CCOC(=O)N(C)c1c(CC)nc2c(OCCC3CCCCC3)cccn12 | . | 16µM* | -77* | ? | ? | -51%
CCCn1c(=O)c2ccccc2n2c(SCCOc3ccc(OC)cc3)nnc12 | -2% | ? | -4 | ? | 20% | 5%
Cc1cc(C)cc(NC(=O)Cn2c(-c3cncs3)nc3ccccc32)c1 | 3% | 21µM* | . | ? | ? | -25%
Cc1ccccc1OCCc1c(C)[nH]c(=S)[nH]c1=O | 5% | 0.82µM* | 57 | 1.5µM* | -15% | 0%
CC(C)C[C@H](NC(=O)[C@@H](O)[C@H](N)Cc1ccccc1)C(=O)O | 7% | 22µM* | . | -20%[92.5 µM] | . | .
Cc1ccc2c(c1)nnn2C1CCN(CC(=O)N2CCN(c3ccc(F)cc3)CC2)CC1 | 2% | 26µM* | -5 | 16µM* | 9% | 0%
O=C(NC1CCCCC1)c1ccc([N+](=O)[O-])o1 | 0% | ? | . | ? | ? | -18%
O=C(NNC(=S)Nc1ccc(Br)cc1)c1ccccc1 | 6% | ? | 46 | ? | -20% | -39%
Cc1ccc(NC(c2cccc(Cl)c2)c2nnc(-c3ccccc3)o2)cc1F (stereo not drawn) | 5% | ? | . | ? | ? | -41%
C=C(NC(=O)C(=C)NC(=O)c1csc(C2=NC3c4csc(n4)C4NC(=O)c5csc(n5)C(C(C)(O)C(C)O)NC(=O)C5CSC(=N5)C(=CC)NC(=O)C(C(C)O)NC(=O)c5csc(n5)C3(CC2)NC(=O)C(C)NC(=O)C(=C)NC(=O)C(C)NC(=O)C(C(C)CC)NC2C=Cc3c(C(C)O)cc(nc3C2O)C(=O)OC4C)n1)C(N)=O (stereo not drawn) | 5% | 5.2µM* | . | 4.1µM* | . | .
CC(C)C/C=C1\CCc2c([nH]c3ccccc23)C1=O | 0% | -18% | -20 | 33% | 1% | -3%
O=C(CSc1ccc2ccccc2c1)Nn1cnnc1 | 6% | 1% | 12 | -17% | 0% | 6%
COc1cc(Br)c(CC(=O)NC2CC2)cc1OC | 0% | 11% | 39 | 13% | 0% | 1%
Cc1cccc(Cn2c(C)c(CNC3CCCCC3)c(C(=O)O)c2C)c1 | 3% | -12% | . | -3% | -22% | -21%
COc1ccc(N2CCN(c3nc(NCCc4ccc(OC)c(OC)c4)nc(OC)n3)CC2)cc1 | 8% | 4.6µM* | ? | 6.5µM* | ? | -72%
Cc1ccc(N(CC(=O)Nc2ccc(-c3nc4ccc(C)cc4s3)cc2)S(C)(=O)=O)cc1 | 2% | -11% | 4 | -27% | ? | -1%
CCOC(=O)c1c(NC(=O)c2ccc(S(=O)(=O)N3CCCC(C)C3)cc2)sc2c1CC(C)(C)NC2(C)C (stereo not drawn) | 5% | 21µM* | . | 16µM* | ? | 13µM*
